The values below come from PubChem BioAssay (Tox21).

Where “and” joins values, the source holds several entries; their conditions need not be identical. Equal values may be shown once. Inconclusive results are not listed. Calls of active or inactive are those of the source. Unless noted, the call rests on the fitted dose curve; in most records, active means well fitted curve in the direction sought with a large enough effect in the repeat runs; inconclusive means weak or mixed curves; inactive means no such curve, though single readings can be large; an effect the other way counts as inactive or inconclusive.

The nature of test [1]: qHTS assay to identify small molecule antagonists of the glucocorticoid receptor (GR) signaling pathway - cell viability counter screen (AID 720693). Further: nearly all actives have a fitted effect of over 55% in size. Further: potency means the concentration at half of the fitted maximal effect.
A short description of test [2]: qHTS assay for identifying genotoxic compounds that show differential cytotoxicity against isogenic chicken DT40 cell lines with known DNA damage response pathways - wild type cell line (AID 743012). Further: nearly all actives have a fitted effect of over 60% in size. Further: potency means the concentration at half of the fitted maximal effect. The gist of the method:
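Viability by ATP luminescence (CellTiter-Glo, 30 min RT) after 40 h compound treatment at 37 C/5% CO2, using 300 parental DNA repair-proficient DT40 cells per well.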

Test [3] in a line: qHTS assay for identifying genotoxic compounds that show differential cytotoxicity against isogenic chicken DT40 cell lines with known DNA damage response pathways - Rev3 mutant cell line (AID 743014). Further: nearly all actives have a fitted effect of over 55% in size. Further: potency means the concentration at half of the fitted maximal effect.
Test [4] can be described thus: qHTS assay for identifying genotoxic compounds that show differential cytotoxicity against isogenic chicken DT40 cell lines with known DNA damage response pathways - Rad54/Ku70 mutant cell line (AID 743015). Further: nearly all actives have a fitted effect of over 60% in size. Further: potency means the concentration at half of the fitted maximal effect.
Test [5] in a line: qHTS assay to identify small molecule antagonists of the androgen receptor (AR) signaling pathway - cell viability counter screen (AID 743033; further: nearly all actives have a fitted effect of over 45% in size; further: potency means the concentration at half of the fitted maximal effect).
Test [6] concerns the target Androgen receptor (Homo sapiens) (UniProt P10275). In words: qHTS assay to identify small molecule antagonists of the androgen receptor (AR) signaling pathway (AID 743035; active means well fitted inhibition curve with a large enough effect in the signal ratio in the repeat runs, not every such curve was filed as active; the % refers to the signal ratio). The essentials: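 Antagonist mode: AR-bla HEK293 cells co-treated with test compounds and agonist R1881 for 16 h at 37C, 5% CO2. Beta-lactamase activity read as FRET fluorescence after 2 h room-temperature substrate loading.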

Test [7] shares this target. In words: qHTS assay to identify small molecule agonists of the androgen receptor (AR) signaling pathway (AID 743036; active means well fitted activation curve with a large enough effect in the signal ratio in the repeat runs, with a control signal flat, not every such curve was filed as active; the % refers to the signal ratio). The gist of the method:
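HEK293 cells stably carrying a UAS-driven beta-lactamase reporter (GeneBLAzer AR-UAS-bla-GripTite) were plated at 2,000 cells/well, rested 4 h at 37C, then exposed to compounds in DMSO for 16 h. LiveBLAzer B/G FRET substrate was added for 2 h at room temperature; fluorescence read.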

The nature of test [8]: qHTS assay to identify small molecule antagonists of the androgen receptor (AR) signaling pathway using the MDA cell line - cell viability counter screen (AID 743041; further: nearly all actives have a fitted effect of over 45% in size). The essentials: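 qHTS viability read-out; MDA-kb2 AR-luc; R1881-stimulated; 16 h exposure at 37C, 0% CO2; CellTiter-Fluor, 30 min; fluorescence intensity.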
Test [9] deals with Androgen receptor (Homo sapiens) (UniProt P10275). In words: qHTS assay to identify small molecule antagonists of the androgen receptor (AR) signaling pathway using the MDA cell line (AID 743042; further: nearly all actives have a fitted effect of over 55% in size). The gist of the method:
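MDA-kb2 cells (human breast carcinoma, stably carrying an MMTV-luciferase reporter responsive to AR and GR) were plated at 3,000 cells/well and preincubated 5 hr at 37C, then given compound plus R1881 agonist for 16 h. ONE-Glo luminescence was read.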

The target is the same in test [10]. In words: qHTS assay to identify small molecule agonists of the androgen receptor (AR) signaling pathway using the MDA cell line (AID 743040; further: nearly all actives have a fitted effect of over 20% in size). The essentials:
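Agonist activity is measured as luciferase luminescence in human MDA-kb2 cells whose MMTV reporter responds to both AR and GR. Compounds in DMSO incubate 16 h at 37C, 0% CO2, and ONE-Glo is read after 30 min.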

Chain of Androgen receptor (Homo sapiens) (P10275 whole entry, looked up): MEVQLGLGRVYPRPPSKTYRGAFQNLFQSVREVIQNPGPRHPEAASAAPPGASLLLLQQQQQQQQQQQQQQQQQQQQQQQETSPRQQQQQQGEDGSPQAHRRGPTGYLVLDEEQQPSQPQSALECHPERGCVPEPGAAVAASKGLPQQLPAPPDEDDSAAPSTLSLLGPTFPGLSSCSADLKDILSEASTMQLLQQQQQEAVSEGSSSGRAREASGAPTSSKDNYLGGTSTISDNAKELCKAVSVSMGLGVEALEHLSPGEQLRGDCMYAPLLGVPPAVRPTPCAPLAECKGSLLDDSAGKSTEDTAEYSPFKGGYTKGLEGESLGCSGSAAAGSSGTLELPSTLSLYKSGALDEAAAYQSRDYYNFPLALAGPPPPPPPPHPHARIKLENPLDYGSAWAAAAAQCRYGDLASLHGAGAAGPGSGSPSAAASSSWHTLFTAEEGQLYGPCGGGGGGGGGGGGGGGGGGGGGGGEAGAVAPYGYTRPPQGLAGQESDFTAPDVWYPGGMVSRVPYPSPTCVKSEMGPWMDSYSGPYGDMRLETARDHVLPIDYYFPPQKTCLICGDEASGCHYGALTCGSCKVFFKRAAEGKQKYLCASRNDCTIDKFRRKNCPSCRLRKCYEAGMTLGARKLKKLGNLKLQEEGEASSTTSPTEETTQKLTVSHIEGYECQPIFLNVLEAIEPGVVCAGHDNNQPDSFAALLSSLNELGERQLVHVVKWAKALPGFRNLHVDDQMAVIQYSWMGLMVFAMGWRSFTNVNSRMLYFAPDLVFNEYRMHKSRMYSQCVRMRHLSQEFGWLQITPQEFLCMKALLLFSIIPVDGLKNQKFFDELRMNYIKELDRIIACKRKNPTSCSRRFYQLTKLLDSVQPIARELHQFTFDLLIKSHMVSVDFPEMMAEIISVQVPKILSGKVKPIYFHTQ

Regarding `CCCCCCCCCCCCCCCC(=O)OC[C@H](COP(=O)([O-])OCC[N+](C)(C)C)OC(=O)CCCCCCCCCCCCCCC`, the Potency entry in test [1], in [2], in test [3], in test [4], in test [5] and in [6] was “inactive” in each case. In addition, the Potency result in test [7], in [8] and in [9] was “inactive” in each case.
On to `C=CC1=C(C(=O)O)N2C(=O)[C@@H](NC(=O)/C(=N\O)c3csc(N)n3)[C@H]2SC1` (stereo in doubt), for which the Potency entry in test [1], in test [2], in [3], in [4], in test [5] and in [6] was “inactive” each time. Also, the Potency entry in [7], in test [10], in test [8] and in test [9] was “inactive” in each case.
`Cc1cc(C(=O)NCCc2ccc(S(=O)(=O)NC(=O)NN3CCCCCC3)cc2)no1`: the Potency entry in test [1], in test [2], in test [3], in [4], in test [5] and in [6] was “inactive” each time. Besides, the Potency result in [7], in test [10], in [8] and in test [9] was “inactive” each time.
As to `Cc1cc(=O)c(C(=O)N[C@@H](C(=O)N[C@@H]2C(=O)N3C(C(=O)O)=C(CSc4nnnn4C)CS[C@H]23)c2ccc(O)cc2)c[nH]1`, the Potency entry in test [1], in [2], in [3], in test [4], in test [5] and in test [6] was “inactive” each time. Besides, the Potency entry in test [7], in test [8] and in test [9] was “inactive” throughout.
`C[N+](C)(C)CCOP(=O)(O)OP(=O)([O-])OC[C@H]1O[C@@H](n2ccc(N)nc2=O)[C@H](O)[C@@H]1O`: the Potency result in test [1], in test [2], in [3], in [4], in [5] and in test [6] was “inactive” in each case. For the same compound, the Potency entry in [7], in [8] and in [9] was “inactive” throughout.
`O=C(O)[C@@H]1C[C@H](CP(=O)(O)O)CCN1`: the Potency result in [1], in test [2], in test [3], in test [4], in test [5] and in [6] was “inactive” throughout. In addition, the Potency entry in [7], in test [10], in test [8] and in test [9] was “inactive” each time.
For `CCCCCCCCCC[N+](C)(CCCCCCCCCC)CCC[Si](OC)(OC)OC`, the Potency entry in [1] was “inactive”. Also, the Potency was 5.45 µM (active) in test [2], 7.7 µM (active) in [3], 7.7 µM (active) in test [4] and 43.6 µM (active) in test [5].
Turning to `CCOc1ccc([N+](=O)[O-])cc1`, the Potency in test [1] is 35.2 µM (active); in test [2], 62 µM (active); in test [3], 31.1 µM (active); in [4], 43.9 µM (active). The Potency result in test [5] is “inactive”.
Take `Oc1ccc(Cl)c2c1CCC2`: the Potency entry in test [1], in test [2], in test [3], in test [4], in [5] and in test [6] was “inactive” throughout. Further, the Potency entry in [7], in test [10], in test [8] and in test [9] was “inactive” throughout.
For the compound `NC(N)=NCc1cccc(I)c1`, the Potency result in test [1] and in test [5] was “inactive” throughout. In addition, the Potency in test [2] is 5.96 µM (active) and 8.41 µM (active); in [3], 8.41 µM (active) and 11.9 µM (active); in test [4], 6.68 µM (active) and 7.5 µM (active).
In the case of `O=C1C2CC3CC1CC(O)(C3)C2`, the Potency result in test [1], in test [2], in [3], in [4], in test [5] and in [6] was “inactive” throughout. Also, the Potency entry in test [7], in test [8] and in test [9] was “inactive” in each case.
`C=C1[C@@H]2CC[C@@H](C2)C1(C)C`: the Potency result in test [1], in test [2], in test [3], in [4] and in test [5] was “inactive” in each case.
Regarding `CCN1CCCC1CNC(=O)c1cc(S(=O)(=O)CC)ccc1OC` (stereo not drawn), the Potency result in test [1], in test [2], in test [3], in test [4], in [5] and in test [6] was “inactive” each time. Further, the Potency result in test [7], in test [10], in [8] and in [9] was “inactive” each time.
As for `CC(=O)OCC1=C(C(=O)O)N2C(=O)[C@@H](NC(=O)Cc3ccccc3)[C@H]2SC1`, the Potency result in test [1], in [2], in test [3], in [4], in test [5] and in test [6] was “inactive” each time. For the same compound, the Potency result in test [7], in test [8] and in test [9] was “inactive” in each case.
For the compound `COc1ccc(/C=C/C(=O)O)cc1`, the Potency entry in test [1], in [2], in test [3], in test [4], in test [5] and in test [6] was “inactive” in each case. Also, the Potency entry in test [7], in test [10], in test [8] and in [9] was “inactive” each time.
With `O=C(O)COc1ccccc1/C=N/NC(=O)c1ccncc1`, the Potency entry in test [1], in test [2], in [3], in test [4], in test [5] and in test [6] was “inactive” throughout. Moreover, the Potency result in test [7], in test [8] and in test [9] was “inactive” each time.
Consider `CC(C)(Oc1ccc(C2CCCc3ccccc32)cc1)C(=O)O` (stereo not drawn), for which the Potency entry in test [1], in test [2], in [3], in test [4], in test [5] and in test [6] was “inactive” throughout. Moreover, the Potency result in [7], in [8] and in [9] was “inactive” in each case.
